This note sets out measurements from PubChem BioAssay AID463173 (ICCB-Longwood Screening Facility, Harvard Medical School, 2010).

Out of some 52,000 compounds screened, about 4,300 (8.3%) were called active. Many of the other results were omitted from the sample, so actives are more common in it than they were. A number with no mark means an inactive call. Rule as the data show it: active = survival mostly below about 52% (no sharp cut-off); inactive = mostly above about 56%.

This test relates to DeltatarO mutant. The test can be described thus: growth inhibition of S. aureus wild type versus tarO mutant, primary screen, teichoic acid synthesis inhibitors, RN4220, OD600 (AID 463173). To be noted: OD600, 18 h, hits give low values, screened at 18.75 µg/mL (by protocol).
Consider `CCOc1ccccc1NC(=O)c1c2c(nc3ccccc13)C(=O)N(C1CCCCC1)C2`, for which the survival was 55%.
For `Cc1ccc(Nc2c(-c3ccc(N4CCOCC4)cc3)nc3c(C)cccn23)cc1`, the survival is 56%.
As for `CSc1ncc(C(=O)NCc2ccccc2F)c(-c2ccccc2)n1`, the figure is 112%; as for `CC(C)c1nn2c(=O)cc(COC(=O)CNC(=O)c3ccccc3Cl)nc2s1`, 125%; as for `CCN1CCN(CCCNC(=O)c2ccc3c(c2)sc2nc(-c4ccc(C)cc4)cn23)CC1`, 26% (active).
Regarding `O=C1CN(C(=O)c2c(F)cccc2Cl)C(c2ccc(F)cc2)c2cc(Br)ccc2N1` (stereo not given), the survival was 42% (active).
On to `CCOC(=O)C1(C)C=C(Nc2cccc(C)c2)C(=O)N1c1ccccc1` (stereo not given), for which the survival is 15% (active).
As to `CCc1ccc(N(CC(=O)N2CCCCC2)S(C)(=O)=O)cc1`, the survival is 105%.
For `COc1ccc(S(=O)(=O)c2c(Nc3ccccc3F)sc(C(=O)c3cccc(OC)c3)c2N)cc1`, the survival is 97%.
Take `Cn1c(=O)c2c(nc(SCC(=O)Nc3ccc(F)cc3)n2Cc2ccccc2F)n(C)c1=O`: the survival is 140%.
Regarding `COc1cccc(/C=N/NC(=O)c2cccc(C)c2)c1O`, the survival was 2% (active).
Next, `O=C(NC12CC3CC(CC(C3)C1)C2)c1cncc(O)c1`: 90%; `CC1=NN(C(=O)c2ccccc2)C(C)(O)C1(C)C` (stereo not given): 98%.
Turning to `CCCCN(C)CCNC(=O)c1cc(-c2ccc(Cl)s2)nc2ccccc12`, the survival is 62%.
Take `CCOc1cc(C2C(C(=O)OC)=C(C)NC3=C2C(=O)c2ccccc23)cc(Br)c1OCC` (stereo not given): the survival is 47%.
Regarding `COc1ccc(-c2[nH]ncc2C(=O)NCc2cccc(Cl)c2)cc1`, the survival is 62%.
As for `Cc1cc2nn(-c3ccccc3)nc2cc1NC(=O)Cc1ccc(Cl)cc1`, the figure is 89%; as for `Cc1cc(OC(C)C(=O)N(Cc2ccc(N(C)C)cc2)Cc2ccco2)ccc1Cl` (stereo not given), 67%.
For the compound `COC(=O)c1ccc(C(=O)OC)c(NC(=O)c2cnn3c(C(F)F)cc(-c4ccc(C)cc4)nc23)c1`, the survival was 60%.
With `CC1CCN(S(=O)(=O)c2csc(C(N)=O)c2)CC1`, the survival was 85%.
`O=S(=O)(c1ccc(Cl)cc1)c1nnn2c1nc(NCc1ccc3c(c1)OCO3)c1sccc12`: the survival is 69%.
Take `CCc1ccc(Nc2nn(-c3ccc(OC(F)(F)F)cc3)nc2C(C)=O)cc1`: the survival was 92%.
For the compound `COc1ccc(CCNC(=O)c2cc(S(=O)(=O)N3CCCC(C)C3)cn2C)cc1OC` (stereo not given), the survival is 47% (active).
As for `Cc1ccc(S(=O)(=O)Nc2cc3c(cc2C)n(C)c(=O)c(=O)n3C)cc1`, the survival is -2% (active).
As for `COc1ccccc1NC(=O)c1oc2ccccc2c1NC(=O)C1CCCCC1`, the figure is 43% (active); as for `CCOC(=O)c1cccc(NC(=O)C(CC(C)C)N2Cc3ccccc3C2=O)c1` (stereo not given), 128%.
For `COc1ccc(NC(=O)CN2C(=O)COc3ccc(S(=O)(=O)NC4CCCC4)cc32)cc1OC`, the survival was 75%.
In the case of `O=C(Nc1cccc(C(F)(F)F)c1)C1CCN(S(=O)(=O)c2cccc3nsnc23)CC1`, the survival was 81%.
Regarding `CCC1CN(C(=O)N2CCC(C(=O)NCc3ccco3)CC2)c2ccccc2O1` (stereo not given), the survival was 66%.
As for `Cc1nn(C)c2c1c(-c1ccccc1)cc(=O)n2C(C)C(=O)NCCc1ccc(Cl)cc1` (stereo not given), the survival was 99%.
As for `Cc1ccc(NCc2cccn2-c2nnc(N3CCC(C(=O)NCCc4ccccc4)CC3)s2)cc1`, the figure is 68%; as for `Cc1cc(Nc2ccc(Br)cc2)nc(C)n1`, 51%.
In the case of `CCOC(=O)c1cc2c(=O)n3ccccc3nc2n(CC(C)C)c1=NC(=O)C(C)(C)Oc1ccc(Cl)cc1`, the survival was 31% (active).
In the case of `CNS(=O)(=O)c1cn(CC(=O)Nc2ccc(OC)c(Cl)c2)cc1S(=O)(=O)NC`, the survival is 74%.
As for `O=S(=O)(Nc1ccc(-c2ccc(N3CCCC3)nn2)cc1)c1ccc(Cl)cc1`, the figure is 102%; as for `CCOC(=O)c1ccc(NC(=O)CSc2cc(-c3ccccc3)nc(C)n2)cc1`, 40% (active).
As for `O=C(NCCCCc1ccccc1)c1nn(-c2ccccc2)nc1CO`, the figure is 58%; as for `COc1ccc(-c2n[nH]c3c2C(c2ccc(O)cc2)N(c2ccc(Br)cc2)C3=O)cc1` (stereo not given), -3% (active).
`Cc1ccc(S(=O)(=O)C2(C(=O)Nc3ccc(C)c(Cl)c3)CC2)cc1`: the survival is 21%.
Take `Cc1ccc(C)c(CSc2nc3ncccc3[nH]2)c1`: the survival was 73%.
As for `O=C(Nc1ccc(F)c(Cl)c1)c1ccc2c(Cl)c3c(nc2c1)CCCC3`, the figure is 118%; as for `Cc1ccc2nc(NC(=O)CSc3nccn3-c3ccc(Cl)cc3)sc2c1`, 71%; as for `CCc1ccc(Cn2c(CNS(=O)(=O)c3ccc(Cl)s3)nc3cccnc32)cc1`, 66%.
Consider `Cc1ccc(NC(=O)CN(C)S(=O)(=O)c2cnc[nH]2)cc1`, for which the survival was 102%.
With `CCOC(=O)Cn1c(=O)n(-c2ccccc2OC)c2nc(-c3ccc(C(C)C)cc3)nc(C(N)=O)c21`, the survival was 86%.
`COc1ccc(-n2nc3ccc(NC(=O)c4ccc(-c5cc(Cl)ccc5Cl)o4)cc3n2)cc1`: the survival was 40% (active).
As for `O=C(Nc1ccc(N2CCOCC2)c(C(=O)O)c1)c1ccc(Br)cc1`, the figure is 8% (active); as for `COc1ccc(CCNC(=O)CCCn2c(=O)c3ccccc3n(CC(=O)Nc3cc(Cl)ccc3C)c2=O)cc1OC`, 69%; as for `CCc1cccc(CC)c1NC(=O)Cn1nnc2sc(-c3ccccc3)cc2c1=O`, 49%.
Regarding `O=C(CSc1nc2ccccc2nc1Cc1ccc(Cl)cc1)Nc1ccc2c(c1)OCO2`, the survival was 71%.
Consider `O=C(O)c1cccc(N=C2NC(=O)C(CO)(CO)S2)c1`, for which the survival was 89%.
On to `CNS(=O)(=O)c1cn(CC(=O)N2CCN(c3ccc(Cl)cc3)CC2)cc1S(=O)(=O)NC`, for which the survival was 106%.
Consider `CC1CCc2c(sc(NC(=O)c3cc4nc(-c5ccc(Cl)cc5)cc(C(F)(F)F)n4n3)c2C#N)C1` (stereo not given), for which the survival is 91%.
Take `CCOC(=O)c1cc(-c2ccccc2)n(-c2cccc(C(=O)Nc3cccc(C(C)=O)c3)c2)c1C`: the survival is 89%.
On to `COC(=O)c1c(NC(=O)COc2ccc(OC)cc2)sc2c1CCC(C)C2` (stereo not given), for which the survival is 66%.
As for `CCCOc1cccc(C(=O)Nc2cc(-c3nc4ccccc4[nH]3)ccc2C)c1`, the survival was 56% (active).
As for `O=C(NCC(c1cccnc1)N1CCc2ccccc21)c1ccc(F)c(F)c1` (stereo not given), the survival is 52%.
Next, `Cc1cccc(NC(=O)CSc2nc(-c3cccs3)nc3cc(=O)[nH]n23)c1`: 87%.
Next, `O=C(Nc1ccccc1F)C(Cc1ccccc1)N1Cc2ccccc2C1=O` (stereo not given): 60%; `CCC(C(=O)Nc1ccc(C)c(Cl)c1)n1c(=O)c(-c2ccccc2NC(C)=O)nc2ccccc21` (stereo not given): 63%; `CCOc1ccc(NC(=O)c2oc3ccccc3c2NC(=O)c2cc(C)cc(C)c2)cc1`: 82%.
Next, `CC(C(=O)Nc1cc(C(F)(F)F)ccc1Cl)n1nnc2sc3c(c2c1=O)CCCC3` (stereo not given): 53% (active); `O=C(NCc1ccc(F)cc1)c1cc(-c2ccc(Cl)cc2)n[nH]1`: 85%; `O=C(NCc1ccccc1Cl)c1ccc(CSCc2cccc(F)c2)o1`: 17% (active).
As to `CC1CCCCN1CCCNC(=O)Cn1ncc2c([nH]c3ccccc32)c1=O` (stereo not given), the survival is 124%.
For the compound `CCc1ccc(S(=O)(=O)Nc2cccc(-c3ccc(OC)nn3)c2)s1`, the survival is 76%.
Take `COc1ccccc1N1CCN(c2cc(N3CCCC3)nc(C)n2)CC1`: the survival was 98%.
For the compound `Cc1ccc(-n2c(=O)c3c(c4cc(C)ccc4n3C)n(CC(=O)NCc3ccccc3Cl)c2=O)cc1`, the survival was 74%.
`O=C(Cn1c(=O)n(-c2ccccc2)c(=O)c2ccc(C(=O)NCc3ccc4c(c3)OCO4)cc21)Nc1ccc(Br)cc1F`: the survival is 117%.
As for `CC(=O)N1CCCc2ccc(NS(=O)(=O)c3cccc(Cl)c3)cc21`, the figure is 80%.
As to `COc1ccc(OC)c(-c2cc(C(=O)NCCc3ccccc3)c3c(-c4ccc(C)cc4)[nH]nc3n2)c1`, the survival was 67%.
For `CCc1ccc(C2CC(=O)N(c3cccc(C(F)(F)F)c3)C3=C2C(=O)OC3)cc1` (stereo not given), the survival was 57% (active).
Next, `CC1=C(C(=O)Nc2ccc(C)cc2C)C(c2ccc(O)cc2)n2nc(SCC(=O)c3ccc(C)cc3)nc2N1` (stereo not given): 125%; `COc1ccccc1N1CCN(c2nc3ccc(C)cc3nc2-n2nc(C)cc2C)CC1`: -5% (active); `CCc1ccccc1NC(=O)CSc1nnc(-c2ccccc2)c(-c2ccccc2)n1`: 88%.
`COc1ccc(CN2C(=O)C(NC(=O)c3ccccc3OC)(C(F)(F)F)N=C2c2ccccc2)cc1` (stereo not given): the survival was 87%.
As for `CCOCCCNC(=O)C(=O)Nc1c2c(nn1-c1ccc(OC)cc1)CSC2`, the figure is 83%; as for `Cc1cccc(NC(=O)C2CCN(S(=O)(=O)c3ccc(F)cc3)CC2)c1C`, 60%.
For the compound `O=C(NCCc1csc2nc(-c3cccc(F)c3)nn12)c1ccc(Br)o1`, the survival is 76%.
Consider `CC(C)c1ccc(NC(=O)Cn2cc(S(=O)(=O)Cc3cccc(Cl)c3)c3ccccc32)cc1`, for which the survival was 76%.
Next, `Cc1ccc(OCc2nc3ccccc3n2Cc2ccccc2Cl)cc1`: -8% (active).
For the compound `CCOC(=O)c1ccc(N2C(=O)c3n[nH]c(-c4ccco4)c3C2c2cccc(F)c2)cc1` (stereo not given), the survival is 12% (active).
In the case of `CCc1ccc(NC(=O)CSC2=Nc3ccccc3C3=NC(CC(=O)NCc4ccc5c(c4)OCO5)C(=O)N23)cc1` (stereo not given), the survival was 107%.
Consider `CCCCOC(=O)c1ccc(NC(=O)Cn2nnc3sc4c(c3c2=O)CCCC4)cc1`, for which the survival is 67%.
On to `CCNc1nc(Cl)nc(NC2CCCCC2)n1`, for which the survival was 90%.
As for `CC(C)c1cnc2c(c1SCC(=O)N1CCCCC1)c(=O)n(C)c(=O)n2C`, the figure is 107%.
As for `O=C(CSc1nc(-c2ccc(F)cc2)[nH]c1-c1ccccc1)NCC1CCCO1` (stereo not given), the figure is 82%.
On to `CC(C)(C)N(Cc1ccccc1)C(=O)CSc1nnc(CNc2ccc(F)cc2)o1`, for which the survival was 74%.
On to `CCc1ccc(CNc2ccc3c(c2)ncn3C(C)(C)C)cc1`, for which the survival was -16% (active).
With `Cc1ccc(NC(=O)NCCc2c(C)nn(C)c2C)c(Cl)c1`, the survival was 72%.
